Most compounds without a hit are left out; they make up all but 0.47% or so of the library.
UDG counter – blocks uracil-DNA glycosylase in AID counter-screen; FRET deamination/UDG coupled assay, UDG read, 4 h; Potency, µM (doses to about 115 µM), for the others: at the highest dose activity change, negative = inhibition, hits mostly inhibitors; 0.14% of 91,000 active; further: nearly all actives have a fitted effect of over 65% in size
AID inhibitor – inhibitors of human activation induced cytidine deaminase. Q9GZX7. Potency, µM (highest dose often 115 µM), usual class: inhibitors. AID deamination FRET fluorescence, UDG-coupled, 4 h. 0.32% of 91,000 active; further: nearly all actives have a fitted effect of over 25% in size
Target sequence (Q9GZX7 whole entry, looked up): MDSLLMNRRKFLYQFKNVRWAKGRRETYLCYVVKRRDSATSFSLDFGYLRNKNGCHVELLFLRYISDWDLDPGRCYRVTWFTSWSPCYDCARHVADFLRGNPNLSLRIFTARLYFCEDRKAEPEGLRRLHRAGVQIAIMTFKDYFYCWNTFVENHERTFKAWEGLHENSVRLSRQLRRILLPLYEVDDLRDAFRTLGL
Starred values were filed as active, the others as inactive; i = inactive; ? = inconclusive; [ ] = remark or other dose. The call rests on the fitted dose curve; in most records, active means well fitted curve in the direction sought with a large enough effect; inconclusive means small, poorly fitted or top-dose-only effect, or another doubt; inactive means no such curve, though single readings can be large; an effect the other way counts as inactive or inconclusive. On the % scale 0 is the no-effect control and ±100 the full control effect; potency means the concentration at half of the fitted maximal effect.

SMILES | UDG counter | AID inhibitor
CCOc1ccc2nc(C)cc(Nc3ccccc3OCC)c2c1 | ? | 79.4µM*
CCC(C(=O)Nc1cc(OC)ccc1OC)n1nc(-c2ccccc2)c2c(c1=O)CCCC2 (centres undefined) | -22.2% | 28.2µM*
Cc1cccc(C(=O)NC2CCCCCC2)n1 | 6.5% | i
COc1ccc(-c2nc3ccccc3n2Cc2ccc(Cl)cc2)cc1 | ? | 44.7µM*
COc1ccc(NC(=O)/C=C\C(=O)N(c2ccc(C(C)C)cc2)C(C(=O)NCc2ccco2)c2ccc(C)cc2)cc1 (centres undefined) | -18.9% | ?
Cc1ccc(C(=O)c2cn(Cc3ccccc3F)c3cc4c(cc3c2=O)OCO4)cc1 | -6.2% | 39.8µM*
Cc1ccc(C)c(N2CCN(CCCNC(=O)c3ccc4nc(N5CCCCC5)sc4c3)CC2)c1 | -10.6% | 39.8µM*
COC(=O)CC1Oc2ccccc2-n2cc(-c3ccc(C)cc3)nc21 (centres undefined) | -0.9% | i
CN1CCN(c2nc3c(S(=O)(=O)c4ccc(Cl)cc4)nnn3c3ccsc23)CC1 | -15.5% | ?
CC(C)(C)C1CCc2c(sc(NC(=O)c3ccccc3F)c2C(=O)NCc2ccco2)C1 (centres undefined) | -11.6% | 11.2µM*
Cc1ccc(NC(=O)c2cc(S(=O)(=O)N3CCCc4ccccc43)ccc2F)cc1F | ? | i
CCOc1ccc(C2CC(=O)Nc3cc4c(cc32)OCO4)cc1OC (centres undefined) | 5.7% | i
CCc1cccc(NC(=O)C2CCN(S(=O)(=O)c3cccc(-c4noc(C)n4)c3)CC2)c1 | 79.4µM* | i
COc1ccc(CNC(=O)CN2C(=O)CC(c3ccc(C)c(C)c3)=Nc3ccccc32)cc1 | -6.1% | i
COc1ccc(Nc2cc(C(=O)NC3CCCC3)c3ccccc3n2)c(OC)c1 | -10.3%[57.5 µM] | i
Cc1ccc2c(c1)C(=O)C(=O)N2CCOc1ccccc1C | 3.3% | i
CC(C)(C)NC(=O)NC(=O)CSc1nc2ccccc2c(=O)n1-c1ccc(F)cc1F | -7.7% | i
CC(C)Cn1c(/C=C/c2ccc(F)cc2)nc2ccccc21 | 14.4% | i
Cc1ccc(NC(=O)/C(C#N)=C/c2ccc(-c3ccc(Cl)c(C(=O)O)c3)o2)cc1C | ? | 79.4µM*
CC(=O)NC12CC3CC(C1)CC(C(=O)NCCSCc1ccc(Cl)cc1)(C3)C2 | -3.2% | i
CCn1c2ccccc2c2nnc(N3CCN(c4cccc(C)c4C)CC3)nc21 | 7.6% | i
COc1cccc(CNC(=O)CC(c2ccc(C)cc2)N2Cc3ccccc3C2=O)c1 (centres undefined) | 2.0% | ?
Cc1cccc(OCC(=O)N(Cc2ccc(N(C)C)cc2)Cc2ccco2)c1C | -18.5% | ?
COc1ccc(CNC(=O)CCC(=O)N2CC3CCCN3c3ccccc32)c(OC)c1 (centres undefined) | -5.0% | i
COc1cccc(CNC(=O)C2CCCN(c3nc4ccccc4n4cccc34)C2)c1 (centres undefined) | -6.3%[57.5 µM] | i
SMILES | UDG counter | AID inhibitor
CCN(CCCNC(=O)c1cc2c(Cl)nc3ccccc3c2s1)Cc1ccccc1 | -19.4% | ?
CC(C)C(NC(=O)c1n[nH]c(=O)c2ccccc12)c1ccccc1 (centres undefined) | 5.8% | i
COc1ccccc1Nc1nn2c(=O)c3ccc(C(=O)NCCCOC(C)C)cc3nc2s1 | 3.3% | i
CCOC(=O)N1CCc2c(sc(NCc3cccc(F)c3)c2C(=O)Nc2ccc(OC)cc2)C1 | ? | i
CS(=O)(=O)NC1CCN(C(=O)c2cc(Cl)ccc2F)CC1 | -0.1% | i
CC1CCN(S(=O)(=O)c2cc3c4c(c2)CC(=O)N4CCC3)CC1 | -24.8% | i
CC(C)c1ccc(S(=O)(=O)c2nnn3c2nc(N2CCN(C)CC2)c2sccc23)cc1 | 18.5% | 17.8µM*
CCn1cc(C(=O)NC2CCN(C3CC3)CC2)c2ccccc21 | -7.9% | i
Cc1cccc(N2CCN(c3ncnc4onc(C)c34)CC2C)c1 (centres undefined) | 0.7% | i
CCN(CC)C(=O)c1ccc2c(c1)N(Cc1c(F)cccc1Cl)C(=O)c1ccccc1S2 | -21.4% | 70.8µM*
Cc1cc2c(cc1C)-c1ccccc1C2=O | -12.9% | i
CC(C)Cc1ccc(S(=O)(=O)N2CCC(c3ccncc3)CC2)cc1 | -8.8% | 35.5µM*
COc1cc(C#N)ccc1OCc1csc(-c2ccccc2)n1 | 2.2% | i
CCC(C)Cn1c(/C=C/c2ccccc2)nc2ccccc21 (centres undefined) | 79.4µM* | ?
CCc1ccc(C(=O)c2cn(Cc3ccc(F)cc3)c3cc(OC)c(OC)cc3c2=O)cc1 | -24.1% | 35.5µM*
Cn1c(SCc2ccc(F)cc2)nc2ccc(C(=O)NCc3ccc(Cl)cc3)cc21 | -11.6% | ?

Screens deposited in PubChem by National Center for Advancing Translational Sciences (NCATS).
